This note sets out measurements from the supplement of paper PMC12350171.

Molecules are shown by their SMILES. Structures can show the parent of a compound that is named as a salt. Values without a mark were called inactive.

Common to all, as to details: 20 µM
Experiment [1] relates to Salmonella enterica typhimurium. Briefly: growth AUC normalised to DMSO control (fraction of control); higher = less growth inhibition, active = hit call of the paper. The method, boiled down: (§1)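 Three biological replicates were carried out, with OD578 read hourly for 24 h. Before inoculation at a starting OD578 of 0.01, pathogens were passaged anaerobically twice; plates were pre-reduced mGAM containing 20 μM compound and 1% DMSO, sealed with breathable membranes, and the Haemophilus parainfluenzae medium carried added hemin and NAD. Area under each growth curve was calculated by the trapezoidal rule up to the exponential-to-stationary transition and normalised to DMSO controls on the same plate.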

A further experiment concerns Shigella flexneri. The experiment is described as above. The method, boiled down:
as §1

In the next experiment the test system is Vibrio cholerae. The experiment is described as above. The method, boiled down:
as §1

Experiment [2] concerns Yersinia pseudotuberculosis. The experiment is described as above. The method, boiled down:
as §1

A further experiment deals with P. vulgatus RND KO. The experiment in a line: growth AUC normalised to DMSO control (median) (fraction of control); higher = less growth inhibition, active = hit call of the paper. The method, boiled down: (§2)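 Area under the growth curve, calculated by the trapezoidal rule up to entry into stationary phase, was normalised to vehicle wells on the same plate. Strains had been passaged twice overnight without oxygen and then grown in mGAM in 96-well plates from OD578 0.01, each with an approved-drug library compound at 20 μM in 1% DMSO. OD578 was read hourly over 24 h in an anaerobic incubator, and the median of three biological replicates is given.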

In another experiment the test system is P. vulgatus WT. Described as above. The gist of the method:
as §2

For experiment [3], the system named is S. enterica typhimurium WT. The description is as above. The gist of the method: as §2
Experiment [4] has as its system S. enterica typhimurium tolC KO. The experiment is described as above. The method, boiled down:
as §2
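Wherever growth AUC normalised to DMSO control (median) is given: active when median AUC fell below 0.1.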

On to `CC(C)c1c(C(=O)Nc2ccccc2)c(-c2ccccc2)c(-c2ccc(F)cc2)n1CC[C@@H](O)C[C@@H](O)CC(=O)O` [Atorvastatin], for which the “growth AUC normalised to DMSO control” value in experiment [1] was 1.01; with Shigella flexneri, 1.04; with Vibrio cholerae it was 1.04; in experiment [2], 1.01; in the experiment on P. vulgatus RND KO, 1.01; with P. vulgatus WT, 1. Further, the “growth AUC normalised to DMSO control” value is 0.993 in experiment [3] and 0.994 in experiment [4].

For `CN(C(=O)C(Cl)Cl)c1ccc(OC(=O)c2ccco2)cc1` [Diloxanide furoate], the “growth AUC normalised to DMSO control” value in experiment [1] is 0.998; with Shigella flexneri, 0.959; with Vibrio cholerae it was 0.97; in experiment [2] it was 0.978; with P. vulgatus RND KO it was 0.988; in the experiment on P. vulgatus WT it was 0.996. Further, the “growth AUC normalised to DMSO control” value in experiment [3] was 0.995; in experiment [4], 0.966.

On to `O=C(OCC(O)CO)c1ccccc1Nc1ccnc2cc(Cl)ccc12` (stereo not drawn) [Glafenine hydrochloride], for which the “growth AUC normalised to DMSO control” value was 0.981 in experiment [1]; 0.938 in the experiment on Shigella flexneri; 0.88 in the experiment with Vibrio cholerae; 0.941 in experiment [2]; 1.01 with P. vulgatus RND KO; 0.995 in the experiment on P. vulgatus WT. Besides, the “growth AUC normalised to DMSO control” value is 0.997 in experiment [3] and 0.935 in experiment [4].

In the case of `CS(=O)(=O)c1ccc([C@@H](O)[C@@H](CO)NC(=O)C(Cl)Cl)cc1` [Thiamphenicol], the “growth AUC normalised to DMSO control” value in experiment [1] was 0.408 (active); in the experiment with Shigella flexneri, 0.0249 (active); in the experiment on Vibrio cholerae, 0.037 (active); in experiment [2], 0.866 (active); with P. vulgatus RND KO, 0.0183 (active); in the experiment with P. vulgatus WT it was 0.0102 (active). The entries for the “growth AUC normalised to DMSO control” value in experiment [3] and in experiment [4] were 0.509 and 0.281, respectively.

Consider `COC(=O)C1=C(C)NC(C)=C(C(=O)OCCN(C)Cc2ccccc2)C1c1cccc([N+](=O)[O-])c1` (stereo not drawn) [Nicardipine hydrochloride], for which the “growth AUC normalised to DMSO control” value in experiment [1] was 1; in the experiment on Shigella flexneri, 1.01; in the experiment on Vibrio cholerae it was 0.966; in experiment [2] it was 1; in the experiment on P. vulgatus RND KO, 1.02; in the experiment on P. vulgatus WT, 0.977. Besides, the “growth AUC normalised to DMSO control” value was 1.01 in experiment [3] and 0.901 in experiment [4].

Regarding `Clc1cccc(Cl)c1NC1=NCCN1` [Clonidine hydrochloride], the “growth AUC normalised to DMSO control” value in experiment [1] is 1.01; in the experiment on Shigella flexneri, 1.02; in the experiment on Vibrio cholerae, 1.03; in experiment [2], 1.01; with P. vulgatus RND KO it was 0.998; in the experiment with P. vulgatus WT, 1.04. For the same compound, the entries for the “growth AUC normalised to DMSO control” value in experiment [3] and in experiment [4] were 0.996 and 1.01, respectively.

With `NC(=O)c1cnccn1` [Pyrazinamide], the “growth AUC normalised to DMSO control” value is 0.99 in experiment [1]; 0.92 in the experiment on Shigella flexneri; 0.993 in the experiment with Vibrio cholerae; 0.99 in experiment [2]; 0.992 in the experiment with P. vulgatus RND KO; 0.993 with P. vulgatus WT. The “growth AUC normalised to DMSO control” value in experiment [3] and in experiment [4] was 0.999 throughout.

With `CCC1NC(=O)c2cc(S(N)(=O)=O)c(Cl)cc2N1` (stereo not drawn) [Quinethazone], the “growth AUC normalised to DMSO control” value was 1.01 in experiment [1]; 1.03 in the experiment on Shigella flexneri; 1.05 with Vibrio cholerae; 1.01 in experiment [2]; 1.06 with P. vulgatus RND KO; 1.12 with P. vulgatus WT. Moreover, the “growth AUC normalised to DMSO control” value in experiment [3] and in experiment [4] was 1.01 in each case.

In the case of `CCOC(=O)Nc1ccc2c(c1)N(C(=O)CCN1CCOCC1)c1ccccc1S2` [Moricizine hydrochloride], the “growth AUC normalised to DMSO control” value in experiment [1] is 1.01; with Shigella flexneri, 0.997; in the experiment on Vibrio cholerae it was 0.942; in experiment [2], 1.01; in the experiment on P. vulgatus RND KO, 0.766; in the experiment with P. vulgatus WT, 0.638. The “growth AUC normalised to DMSO control” value in experiment [3] is 1.01; in experiment [4], 0.957.

Take `COC(=O)Nc1nc2cc(C(=O)c3ccccc3)ccc2[nH]1` [Mebendazole]: the “growth AUC normalised to DMSO control” value in experiment [1] was 0.975; with Shigella flexneri, 0.975; in the experiment on Vibrio cholerae, 0.951; in experiment [2] it was 0.996; in the experiment with P. vulgatus RND KO, 0.998; in the experiment with P. vulgatus WT, 0.991. The “growth AUC normalised to DMSO control” value in experiment [3] was 0.998; in experiment [4] it was 0.989.

For `CN(C)CCC=C1c2ccccc2COc2ccccc21` [Doxepin hydrochloride], the “growth AUC normalised to DMSO control” value in experiment [1] was 1; in the experiment with Shigella flexneri, 0.977; in the experiment on Vibrio cholerae, 0.899; in experiment [2], 0.994; in the experiment on P. vulgatus RND KO, 0.976; with P. vulgatus WT, 0.962. Moreover, the results for the “growth AUC normalised to DMSO control” value in experiment [3] and in experiment [4] were 0.997 and 0.977, respectively.

Turning to `CCN[C@H]1CN(CCCOC)S(=O)(=O)c2sc(S(N)(=O)=O)cc21` [Brinzolamide], the “growth AUC normalised to DMSO control” value in experiment [1] was 0.965; in the experiment with Shigella flexneri, 0.952; with Vibrio cholerae, 0.965; in experiment [2] it was 0.989; with P. vulgatus RND KO it was 0.986; with P. vulgatus WT, 0.973. The results for the “growth AUC normalised to DMSO control” value in experiment [3] and in experiment [4] were 0.995 and 1, respectively.

Regarding `CCN1CCCC1CNC(=O)c1cc(S(=O)(=O)CC)c(N)cc1OC` (stereo not drawn) [Amisulpride], the “growth AUC normalised to DMSO control” value was 0.998 in experiment [1]; 1 with Shigella flexneri; 1.01 with Vibrio cholerae; 0.99 in experiment [2]; 1.02 in the experiment on P. vulgatus RND KO; 1.01 in the experiment on P. vulgatus WT. Further, the “growth AUC normalised to DMSO control” value in experiment [3] was 1.01; in experiment [4], 0.995.

Consider `CCc1cc(C(N)=S)ccn1` [Ethionamide], for which the “growth AUC normalised to DMSO control” value in experiment [1] was 0.991; with Shigella flexneri it was 0.963; in the experiment with Vibrio cholerae it was 0.998; in experiment [2], 0.975; in the experiment with P. vulgatus RND KO, 1; in the experiment with P. vulgatus WT, 0.986. Further, the “growth AUC normalised to DMSO control” value in experiment [3] is 0.996; in experiment [4], 0.994.

On to `CCn1cc(C(=O)O)c(=O)c2cnc(N3CCCC3)nc21` [Piromidic acid], for which the “growth AUC normalised to DMSO control” value in experiment [1] was 0.996; in the experiment with Shigella flexneri, 1.04; with Vibrio cholerae, 0.0557 (active); in experiment [2], 0.983; in the experiment with P. vulgatus RND KO, 1.06; in the experiment with P. vulgatus WT, 1.03. In addition, the entries for the “growth AUC normalised to DMSO control” value in experiment [3] and in experiment [4] were 1.02 and 0.0548 (active), respectively.

On to `O=C(N[C@H](CO)[C@H](O)c1ccc([N+](=O)[O-])cc1)C(Cl)Cl` [Chloramphenicol], for which the “growth AUC normalised to DMSO control” value was 0.00522 (active) in experiment [1]; 0.0276 (active) in the experiment on Shigella flexneri; 0.0386 (active) in the experiment with Vibrio cholerae; 0.0352 (active) in experiment [2]; 0.018 (active) in the experiment on P. vulgatus RND KO; 0.0107 (active) in the experiment on P. vulgatus WT. Further, the “growth AUC normalised to DMSO control” value was 0.00734 (active) in experiment [3] and 0.00302 (active) in experiment [4].
